The text below walks through data of PubChem BioAssay.

Assay [1] is described as follows: reducers of endogenous Her2 protein level, primary screen, SKBR3 breast tumor cells, AlphaScreen, ATP viability (AID 461;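 active = Her2 level under about 52% in both replicate screens, with viability over 70% of control, limit read from the data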;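 for Her2 level: lower value means less Her2 protein in the cells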;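 for viability: percent of carrier control wells set as 100% viability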). The note with it: 18-24 h, measured here: SKBR3 viability, ATP luminescence, at 10 µM.
For assay [2], the target named is Receptor tyrosine-protein kinase erbB-2 (Homo sapiens) (UniProt P04626). The assay is described as above. Conditions: 18-24 h, at 10 µM, stronger effect = lower value.
Chain of Receptor tyrosine-protein kinase erbB-2 (Homo sapiens) (P04626 whole entry, looked up): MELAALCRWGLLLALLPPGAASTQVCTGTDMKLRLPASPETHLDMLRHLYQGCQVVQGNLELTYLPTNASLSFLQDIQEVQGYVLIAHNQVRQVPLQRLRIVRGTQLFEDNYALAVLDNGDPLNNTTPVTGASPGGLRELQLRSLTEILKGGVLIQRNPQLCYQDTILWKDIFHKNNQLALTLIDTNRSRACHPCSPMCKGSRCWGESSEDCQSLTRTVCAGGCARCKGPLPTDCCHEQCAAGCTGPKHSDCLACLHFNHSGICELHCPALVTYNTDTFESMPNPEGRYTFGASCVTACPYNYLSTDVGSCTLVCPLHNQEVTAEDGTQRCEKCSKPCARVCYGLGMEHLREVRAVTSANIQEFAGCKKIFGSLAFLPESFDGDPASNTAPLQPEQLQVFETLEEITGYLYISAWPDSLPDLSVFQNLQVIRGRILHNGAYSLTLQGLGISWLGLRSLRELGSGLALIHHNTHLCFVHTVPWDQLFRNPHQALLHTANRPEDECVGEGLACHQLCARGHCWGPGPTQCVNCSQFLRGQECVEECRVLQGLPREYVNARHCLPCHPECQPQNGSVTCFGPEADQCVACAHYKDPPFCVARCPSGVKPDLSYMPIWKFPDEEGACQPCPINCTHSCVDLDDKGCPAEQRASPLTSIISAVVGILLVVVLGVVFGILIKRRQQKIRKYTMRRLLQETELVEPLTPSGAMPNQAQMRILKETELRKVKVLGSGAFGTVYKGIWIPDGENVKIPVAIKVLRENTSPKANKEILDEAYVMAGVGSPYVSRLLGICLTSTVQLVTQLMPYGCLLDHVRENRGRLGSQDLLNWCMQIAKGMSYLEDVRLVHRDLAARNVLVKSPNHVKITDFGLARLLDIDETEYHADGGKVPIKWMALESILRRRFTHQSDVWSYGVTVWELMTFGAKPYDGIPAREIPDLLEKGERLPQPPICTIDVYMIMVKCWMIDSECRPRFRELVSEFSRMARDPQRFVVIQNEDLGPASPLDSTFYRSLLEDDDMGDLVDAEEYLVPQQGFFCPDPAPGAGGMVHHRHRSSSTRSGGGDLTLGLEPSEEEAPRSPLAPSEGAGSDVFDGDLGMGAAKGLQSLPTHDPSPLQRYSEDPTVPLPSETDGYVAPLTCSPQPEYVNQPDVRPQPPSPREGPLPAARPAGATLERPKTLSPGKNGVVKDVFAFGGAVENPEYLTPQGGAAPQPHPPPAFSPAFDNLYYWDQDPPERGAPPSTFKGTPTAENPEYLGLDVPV
Assay [3] in a line: SK-BR-3 cell growth inhibitors, pilot screen, 24 h, human (AID 572;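 active = viability at or below 10% of carrier control in both of two separate runs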;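 note: compound exposure lasted between 18 and 24 h rather than exactly 24 h; 100% = carrier-treated control wells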). Conditions: SK-BR-3 viability, CellTiter-Glo luminescence, at 10 µM, stronger effect = lower value. In general terms: In ATP-based viability assays light output follows the ATP content of the culture.
A short description of assay [4]: HUVEC growth inhibition – cell-based, human, primary screen (AID 575;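 active = viability at or below 30% in both replicate assays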;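 note: 100% = median of untreated cell wells with 0.1% DMSO on each plate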). The note with it: HUVEC proliferation, CellTiter-Glo luminescence, 72 h; at 10 µM; stronger effect = lower value.
Assay [5] in a line: growth inhibitors of H69AR lung tumor, primary screen, human, duplicate replicates (AID 580;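 active = viability at or under a set limit in both replicates, limit being median viability minus 3 SD, cut at about 48% in these data, passing the limit was not always enough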;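 note: 100% = mean luminescence of untreated wells and 0% = no signal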). Conditions: H69AR lung tumor cells viability, ATP luminescence, 72 h; at 10 µM; stronger effect = lower value.
Assay [6] can be described thus: reversal of MRP1-mediated doxorubicin resistance, pilot screen, H69AR cells, doxorubicin co-treatment (AID 601;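 active = viability loss from added drug above about 55%, and viability with drug at most 40%, in both replicates, limit read from the data, passing the limit was not always enough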). Conditions: CellTiter-Glo, 72 h, at 10 µM; for differential viability (reversal): stronger effect = higher value.
The nature of assay [7]: 384-well plate pilot, post-Golgi transport modulator project, inhibition of yeast transport mutant growth (AID 636; in the data active = inhibition above about 31%). The note with it: absorbance 615 nm, about 18 h, stronger effect = higher value.
Assay [8] can be described thus: growth suppression of yeast trafficking mutant, preliminary HTS, modulators of trafficking downstream of Golgi apparatus project, 1536-format plate, OD 615 nm (AID 637; in the data active = inhibition above about 30%). The note with it: yeast transport mutant growth, absorbance 615 nm, 18 h; stronger effect = higher value.
A short description of assay [9]: OD615 S. cerevisiae growth inhibition, permissive medium, pilot counter-assay, permissive growth control for S. cerevisiae lifespan shortening project (AID 705;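 active = growth inhibition above 25% in both replicates, a cutoff set 3 SD above the mean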). Conditions: OD615, 24 h, at 10 µM, stronger effect = higher value.
A short description of assay [10]: Restrictive medium S. cerevisiae growth inhibition, OD615, pilot screen of yeast lifespan reduction project, restrictive growth control (AID 706;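 active = growth inhibition above a set limit, 3 SD over mean compound inhibition, in both replicates, cut at about 43% in these data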;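 note: modified DeaD lifespan yeast strain shifted to restrictive glucose medium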). Conditions: OD615, 48 h, at 10 µM, stronger effect = higher value.
A short description of assay [11]: viability gain of MRP-1-high H69AR cells under doxorubicin, pilot screen, MRP-1 activator project, CellTiter-Glo, duplicate (AID 807).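 Note: compound pretreatment 18-22 h then 72 h combined with doxorubicin; 0% = doxorubicin alone and 100% = vehicle without doxorubicin.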 The note with it: H69AR viability with doxorubicin, CellTiter-Glo luminescence; at 10 µM; stronger effect = higher value.
The nature of assay [12]: growth suppression of beta-catenin knockout HCT116, pilot screen, human colon tumor cells (AID 823;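 active = cell viability at or below a set limit in both duplicate runs, the limit being the all-compound median minus 4 SD, cut at about 23% in these data, passing the limit was not always enough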;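 note: 0% = wells killed by 20 µM Hyamine and 100% = untreated DMSO cell wells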). Conditions: CellTiter-Glo, 60 h, at 10 µM, stronger effect = lower value.
Assay [13] can be described thus: growth suppression of PTEN-deleted HCT116, pilot screen, cell-based, HCT116 clonal line, CellTiter-Glo (AID 824;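 active = viability at or below 27.92% in each of two runs, the all-compound median minus 4 SD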;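 note: 0% = 20 µM Hyamine control and 100% = vehicle cell control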). The note with it: 60 h, at 10 µM, stronger effect = lower value.
Assay [14] is described as follows: inhibitors of the yeast RAM network, pilot screen, dse1pr::URA3 reporter, 5-FOA selection (AID 869;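 active = inhibition over a set limit, the all-compound mean plus 3 SD, in both replicate runs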;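 note: 0% = DMSO wells with no growth and 100% = 10 µM 1-NA-PP1 with full growth; RAM network block rescues cells from 5-FOA so hits raise OD615 growth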). The note with it: S. cerevisiae dse1pr::URA3 5-FOA growth, OD615, 2 d; at 10 µM; stronger effect = higher value; strain carries analog-sensitive mutant Cbk1 kinase.
Assay [15] is described as follows: RAM signaling pathway blockade in yeast – S. cerevisiae, Pdr1DBD-CYC8 efflux-inhibited sensitized strain, primary screen (AID 1298;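 active = RAM network inhibition above 8.4% in each of two replicates, 3 SD over the compound average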;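 note: 0% = DMSO untreated cells without growth and 100% = 10 µM 1-NA-PP1 full growth; higher means more yeast growth rescued from 5-FOA killing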). Conditions: S. cerevisiae cbk1-as DSE1-URA3 strain, 5-FOA growth OD615, 2 d; at 50 µM; stronger effect = higher value.
The mark [16] stands for this setting: H69AR cells + 2 uM doxorubicin, measured here: viability with 2 uM doxorubicin, stronger effect = lower value.
The mark [17] stands for this setting: H69AR cells, compound alone cytotoxicity.

A word on the viability: it is a read-out of living cells in per cent, often relative to untreated cells. In general, inhibition refers to the relative decrease from the control value, in per cent.

Structures are written as SMILES. Results filed as inconclusive are left out. Calls of active or inactive are those of the source.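 Rule for the calls, unless noted: active = viability increase at or above a cutoff of the median across tested compounds plus 3 SD (cut at about 8.5% in these data, passing the limit was not always enough); inconclusive = some gains above the cutoff, reason not given; inactive = the rest.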

Consider `COC(=O)c1ccc(NC(=O)CN2CCCC2)cc1`, for which the viability in assay [1] is 107%; in assay [3], 107% (inactive); in assay [4] it was 104% (inactive); in assay [5], 99.9% (inactive); in assay [6] (setting [16]), 99.2%; in assay [6] (setting [17]), 99.9%. Also, the results for the viability in assay [12] and in assay [13] were 98% (inactive) and 102% (inactive), respectively. Besides, the Her2 level in assay [2] is 97.5% (inactive). Moreover, the differential viability (reversal) in assay [6] (H69AR cells + 2 uM doxorubicin) is 0.64% (inactive). The inhibition in [7] was -2% (inactive); in assay [8] it was -1.13% (inactive); in [14], 0.115% (inactive). The growth inhibition was -4.15% (inactive) in [9] and -3.12% (inactive) in [10]. Further, in [11], the viability increase was -0.69% (inactive). In addition, the RAM network inhibition in [15] is 0.47% (inactive).

As for `Cn1nnnc1SCC(=O)N1CCN(c2ccccc2)CC1`, the viability was 94.5% in assay [1]; 94.5% (inactive) in assay [3]; 97.4% (inactive) in assay [4]; 87.7% (inactive) in assay [5]; 78.8% in assay [6] (setting [16]); 87.7% in assay [6] (setting [17]). Further, the viability in assay [12] is 93.1% (inactive); in assay [13], 99.6% (inactive). Also, the Her2 level in assay [2] was 122% (inactive). Also, the differential viability (reversal) in assay [6] (H69AR cells + 2 uM doxorubicin) is 8.86% (inactive). Also, the results for the inhibition in assay [7], in assay [8] and in assay [14] were 1.92% (inactive), -6.33% (inactive) and 0.735% (inactive), respectively. Besides, the growth inhibition in [9] is -0.355% (inactive); in assay [10], -1.68% (inactive). Also, the viability increase in [11] is -0.97% (inactive). Also, in assay [15], the RAM network inhibition was 1.14% (inactive).

Take `CCOc1ccc(S(=O)(=O)n2c(C)nc3ccccc32)cc1`: the viability is 93% in [1]; 93% (inactive) in assay [3]; 65.8% (inactive) in assay [4]; 71.2% (inactive) in assay [5]; 117% in assay [6] (setting [16]); 71.2% in assay [6] (setting [17]). For the same molecule, the viability in [12] was 98.2% (inactive); in [13], 96.2% (inactive). In addition, the Her2 level in [2] is 112% (inactive). In addition, the differential viability (reversal) in assay [6] (H69AR cells + 2 uM doxorubicin) was -45.5% (inactive). Besides, the inhibition is 0.51% (inactive) in assay [7], 5.67% (inactive) in assay [8] and 1.31% (inactive) in [14]. For the same molecule, the growth inhibition was -11.5% (inactive) in [9] and 0.25% (inactive) in assay [10]. For the same molecule, in assay [11], the viability increase is 1.02% (inactive). Moreover, the RAM network inhibition in [15] is 1.31% (inactive).

As for `CCN(CC)C(=O)c1ccc(CS(=O)(=O)c2ccc(OC)cc2)o1`, the viability was 84.5% in [1]; 84.5% (inactive) in assay [3]; 99.2% (inactive) in [4]; 87.8% (inactive) in [5]; 88.7% in assay [6] (setting [16]); 87.8% in assay [6] (setting [17]). For the same molecule, the viability was 97.4% (inactive) in assay [12] and 95.3% (inactive) in assay [13]. Further, the Her2 level in [2] was 116% (inactive). In addition, the differential viability (reversal) in assay [6] (H69AR cells + 2 uM doxorubicin) was -0.895% (inactive). The inhibition in assay [7] was 1.54% (inactive); in [8], -6% (inactive); in [14], 1.96% (inactive). Also, the growth inhibition in assay [9] was -6.54% (inactive); in assay [10], -7.93% (inactive). In [11], the viability increase was -1.02% (inactive). In addition, the RAM network inhibition in assay [15] was 3.14% (inactive).

With `CCCCc1nc2ccccc2n2cc3c(=O)n(C)c(=O)n(C)c3c12`, the viability is 86% in assay [1]; 86% (inactive) in assay [3]; 106% (inactive) in assay [4]; 89.6% (inactive) in assay [5]; 84.8% in assay [6] (setting [16]); 89.6% in [6] (setting [17]). Also, the viability in assay [12] was 95.8% (inactive); in [13], 89.2% (inactive). For the same molecule, the Her2 level in assay [2] is 86% (inactive). Besides, the differential viability (reversal) in [6] (H69AR cells + 2 uM doxorubicin) is 4.81% (inactive). The figures for the inhibition in assay [7], in assay [8] and in assay [14] were 0% (inactive), 2.17% (inactive) and 1.36% (inactive), respectively. The growth inhibition in assay [9] is -9.65% (inactive); in assay [10] it was -16.2% (inactive). For the same molecule, the viability increase in assay [11] is -4.07% (inactive). Besides, in [15], the RAM network inhibition is 0.47% (inactive).

For the molecule `CCOc1cc(C2CC(=O)N3CN(C4CCCCC4)CSC3=C2C#N)ccc1O` (stereo not drawn), the viability in assay [1] is 85%; in [3], 85% (inactive); in assay [4] it was 113% (inactive); in assay [5] it was 87.3% (inactive); in assay [6] (setting [16]), 101%; in assay [6] (setting [17]), 87.3%. Besides, the viability in assay [12] was 105% (inactive); in [13], 95.1% (inactive). For the same molecule, the Her2 level in assay [2] is 108% (inactive). Besides, the differential viability (reversal) in [6] (H69AR cells + 2 uM doxorubicin) is -13.7% (inactive). For the same molecule, the inhibition in assay [7] is 1.92% (inactive); in [8], 2% (inactive); in assay [14], 0.17% (inactive). The values for the growth inhibition in assay [9] and in [10] were 41.6% (active) and 76% (active), respectively. Besides, the viability increase in assay [11] is -4.1% (inactive). The RAM network inhibition in [15] is 2.85% (inactive).

Take `O=C(Nc1ccccc1)c1cnc2n(c1=O)CCS2`: the viability was 92.5% in assay [1]; 92.5% (inactive) in assay [3]; 101% (inactive) in assay [4]; 91.1% (inactive) in [5]; 93.5% in assay [6] (setting [16]); 91.1% in assay [6] (setting [17]). In addition, the viability in assay [12] was 104% (inactive); in assay [13], 97.2% (inactive). Also, the Her2 level in assay [2] was 88% (inactive). For the same molecule, the differential viability (reversal) in [6] (H69AR cells + 2 uM doxorubicin) is -2.48% (inactive). The inhibition is -4.8% (inactive) in assay [7], -0.49% (inactive) in [8] and 1.94% (inactive) in [14]. Further, the growth inhibition in assay [9] is -8.84% (inactive); in assay [10], 5.01% (inactive). Besides, the viability increase in [11] was -0.69% (inactive). Moreover, the RAM network inhibition in [15] was 2.15% (inactive).

With `CC1CCC(NC(=O)C2(C)CCC(=O)N2Cc2cccnc2)CC1` (stereo not drawn), the viability in assay [1] was 97%; in assay [3], 97% (inactive); in [4], 102% (inactive); in assay [5] it was 78.6% (inactive); in assay [6] (setting [16]) it was 87.5%; in assay [6] (setting [17]), 78.6%. Further, the viability in assay [12] is 107% (inactive); in assay [13], 98.3% (inactive). In addition, the Her2 level in assay [2] was 114% (inactive). Further, the differential viability (reversal) in assay [6] (H69AR cells + 2 uM doxorubicin) is -8.95% (inactive). Besides, the inhibition in assay [7] is 2.18% (inactive); in assay [8] it was -5.17% (inactive); in assay [14], 0.41% (inactive). In addition, the growth inhibition in [9] is -12.3% (inactive); in [10], -10.1% (inactive). Moreover, the viability increase in assay [11] is 1.23% (inactive). For the same molecule, in assay [15], the RAM network inhibition was 1.87% (inactive).

Take `COc1cc(NC(=O)CN(c2cc(C)cc(C)c2)S(=O)(=O)c2c(C)noc2C)cc(OC)c1`: the viability in assay [1] is 88.5%; in [3] it was 88.5% (inactive); in [4], 80.8% (inactive); in [5], 83.8% (inactive); in assay [6] (setting [16]), 84.3%; in [6] (setting [17]), 83.8%. The viability in [12] was 92.3% (inactive); in assay [13], 87.5% (inactive). The Her2 level in assay [2] is 108% (inactive). For the same molecule, in [6] (H69AR cells + 2 uM doxorubicin), the differential viability (reversal) was -0.43% (inactive). Further, the inhibition in [7] was 0.9% (inactive); in assay [8] it was -5% (inactive); in assay [14], 2.82% (inactive). In addition, the growth inhibition in assay [9] was -14.8% (inactive); in [10], -18.5% (inactive). Further, in [11], the viability increase is -4.92% (inactive). The RAM network inhibition in assay [15] was 4.61% (inactive).
